# Source: PubChem (National Center for Advancing Translational Sciences (NCATS))
# G9a block: G9a (human) methyltransferase inhibition | AID 504332 | Q96KQ7 | Potency, µM (series often up to 102 µM), inactives show top-dose activity, negative = inhibition, most hits filed as inhibitors | 8.8% of 350,000 active | G9a H3K9 monomethylation, AlphaScreen, 2 h; further: on the % scale 0 is the no-effect control and ±100 the full control effect; nearly all actives have a fitted effect of over 75% in size
# Target sequence (Q96KQ7 913-1193 limits assumed): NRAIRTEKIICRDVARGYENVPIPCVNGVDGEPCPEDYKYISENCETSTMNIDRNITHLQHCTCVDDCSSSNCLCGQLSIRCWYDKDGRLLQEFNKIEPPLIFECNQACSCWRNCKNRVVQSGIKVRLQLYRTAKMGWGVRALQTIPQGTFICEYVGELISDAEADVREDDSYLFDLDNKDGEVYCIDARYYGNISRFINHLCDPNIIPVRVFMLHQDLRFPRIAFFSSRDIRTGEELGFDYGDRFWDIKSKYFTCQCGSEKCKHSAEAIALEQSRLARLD
#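 Chemiluminescent proximity detection of H3K9 monomethylation, read after 10 min bead incubation in the dark. Reaction: 20 nM G9a, 500 nM biotin-H3K9 peptide, 20 uM SAM cofactor, 2 h, room temperature, following 15 min enzyme-compound preincubation.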
# HP1b chromo inh: inhibitors of HP1-beta chromodomain binding to methylated histone tails. P83916. AlphaScreen HP1-beta / biotin-H3K9me3 peptide binding. Potency, µM (highest dose often 114 µM), without a hit: at the highest dose activity change, negative = inhibition, hits mostly inhibitors. 0.56% of 390,000 active. AID 540317; further: nearly all actives have a fitted effect of over 70% in size
# Target sequence (P83916 whole entry, looked up): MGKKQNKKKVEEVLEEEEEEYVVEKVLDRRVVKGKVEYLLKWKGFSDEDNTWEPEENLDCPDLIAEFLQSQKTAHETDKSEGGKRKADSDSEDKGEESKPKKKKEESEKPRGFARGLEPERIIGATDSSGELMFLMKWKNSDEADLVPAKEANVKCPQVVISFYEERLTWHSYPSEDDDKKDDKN
#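 Compound inhibition of the preformed complex between 50 nM HP1-beta and 50 nM biotinylated H3K9me3 peptide was read by AlphaScreen. Buffer was PBS pH 7.4 with 0.01% Tween-20. Incubations ran 30 min at room temperature, with 10 ug/mL donor/acceptor beads.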
# JMJD2A Tudor: blocks the human JMJD2A Tudor domain. Potency, µM (titrated, usually from 114 µM), without a hit: at the highest dose activity change, negative = inhibition, hits mostly inhibitors. O75164. AlphaScreen JMJD2A-Tudor / H3K4me3 peptide binding. 4.4% of 390,000 active; further: on the % scale 0 is the no-effect control and ±100 the full control effect; nearly all actives have a fitted effect of over 50% in size
# BAZ2B inh: inhibitors of human BAZ2B bromodomain; 4.4% of 360,000 active; AlphaScreen BAZ2B-H3K14Ac peptide displacement; Potency, µM (top dose mostly 114 µM), without a hit: top-dose activity change, negative = inhibition, actives largely listed as inhibitors; AID 504333; Q9UIF8; further: on the % scale 0 is the no-effect control and ±100 the full control effect; nearly all actives have a fitted effect of over 60% in size
#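 Complex of BAZ2B and biotin-H3K14Ac (50 nM apiece) forms over 30 min at RT, then faces library compounds up to 110 uM for another 30 min; AlphaScreen beads added, 20 min dark incubation, luminescence read.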
# GLS inh: glutaminase GLS (human) inhibition; GLS enzymatic activity, qHTS titration; Potency, µM (titrated, usually from 45.5 µM), for inactives: top-dose activity change, negative = inhibition, usual class: inhibitors; 0.21% of 410,000 active; further: on the % scale 0 is the no-effect control and ±100 the full control effect
#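 Enzyme dispensed in phosphate buffer (45 mM, pH 8.2, 0.02% Tween-20), compounds pinned in, then 1 mM L-glutamine solution and the glutamate oxidase–HRP–Amplex Red mix added; fluorescence read immediately and again after 30 min at room temperature.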
# * = called active by the depositor; ? = inconclusive; · = not tested or not shown; [ ] = remark or other dose. Most compounds without a hit are left out; they make up all but 10% or so of the library. The call rests on the fitted dose curve; in most records, active means well fitted curve in the direction sought with a large enough effect; inconclusive means small, poorly fitted or top-dose-only effect, or another doubt; inactive means no such curve, though single readings can be large; an effect the other way counts as inactive or inconclusive. Potency means the concentration at half of the fitted maximal effect.
SMILES,G9a block,HP1b chromo inh,JMJD2A Tudor,BAZ2B inh,GLS inh
Cc1ccc(NS(=O)(=O)c2ccc3[nH]c4c(c3c2)CCCC4)cc1N(C)C,?,?,35µM*,32µM*,24%
C[C@@H]1CN([C@@H](C)CO)C(=O)CCCn2nncc2CO[C@@H]1CN(C)C(=O)Nc1ccnc(N2CCOCC2)c1,·,·,·,·,3%
COc1ccc(CC(=O)NCc2n[nH]c(=S)n2-c2ccccc2)cc1,14µM*,45%,?,-2%,0%
Cc1noc(C)c1C(=O)NNc1cc(Cl)ccc1Cl,79µM*,1%,-8%,-16%,47%
Cc1c(-c2nc(-c3ccc4c(c3)[nH]c(=O)n4C)no2)cccc1[N+](=O)[O-],17%[59 µM],15%[57 µM],-4%,4%,7%
COc1cccc(C(=O)NC2C(=O)N3C(C(=O)O)=C(COC(C)=O)CSC23)c1 (stereo not given),-10%[12.7 µM],10%,-9%,?,-3%
O=c1n(Cc2ccc([N+](=O)[O-])cc2)c2ccccc2c2nc(-c3ccccc3)nn12,5%[59 µM],17%,-17%,-22%,-10%
N#C/C(=C\c1ccc(C(=O)O)cc1)c1nc2sc3c(c2c(=O)[nH]1)CCCC3,40µM*,-33%,?,45µM*,?
Cc1ccc(CNc2nc(-c3ccco3)nn2C(=O)c2ccccc2[N+](=O)[O-])cc1,13µM*,?,?,8.9µM*,0%
OCCCN1CCN(CCCOc2ccccc2-c2ccccc2)CC1,-4%[59 µM],33%,-15%,-11%,-2%
CCC(C(=O)Nc1cc(C(F)(F)F)ccc1Cl)n1nc(C)c2sc3ccccc3c2c1=O (stereo not given),-36%[59 µM],43%,-1%,2%,8%
CN(C)c1ccc(C(CNC(=O)c2ccc(C#N)cc2)c2c[nH]c3ccccc23)cc1 (stereo not given),10µM*,?,40µM*,20µM*,26%
CCOC(=O)c1ccc(N2C(=O)CC(N3CCC(Nc4ccc(F)cc4)CC3)C2=O)cc1 (stereo not given),10µM*,12%,?,-31%,-4%
Cn1c(SCC(=O)c2ccc(O)c(O)c2)nnc1-c1cccs1,·,-5%,25µM*,50µM*,-14%
Nc1nc(Nc2ccc(Cl)cc2)nc(NCCO)c1[N+](=O)[O-],50µM*,14%,-1%,?,0%
CC1CCCCC1NC(=O)CC1Oc2ccccc2NC1=O (stereo not given),-15%,49%,-12%,11%,-1%
CCc1ccc(C2c3c(n[nH]c3C)C(=O)N2c2ccc(C)cc2)cc1 (stereo not given),-34%[59 µM],7%,-17%,·,4%
CCCCN(C=O)c1c(CC)nc2ccc(C(=O)N3CCN(c4ccccc4)CC3)cn12,·,·,·,·,24%
Nc1ccc2c(c1)N1CCN=C1S2,7.1µM*,-16%,-17%,-6%,3%
CCN(CC)c1ccc(C2C3CCCCC3(O)CCN2C(=O)c2cccs2)cc1 (stereo not given),50µM*,-29%,?,?,29%
CCc1cc2c(=O)n3c(nc2s1)-c1[nH]c2ccc(OC)cc2c1CC3,?,21%,22µM*,8%,-3%
CC1=C(C(=O)OCC(Cl)(Cl)Cl)N2C(=O)C(NC(=O)Cc3ccccc3)C2SC1 (stereo not given),40µM*,21%,-6%,2%,-12%
CCCC(=O)NC1CC(=O)N(c2ccc3c(c2)OCCO3)C1 (stereo not given),-10%[59 µM],33%,-7%,0%,-24%
C1=C(c2ccccc2)N2CCN=C2S1,-36%[59 µM],21%,-12%,-2%,14%
Oc1ccc(-c2nc(-c3ccc(O)c(O)c3)cs2)cc1,8.9µM*,?,50µM*,?,?
SMILES,G9a block,HP1b chromo inh,JMJD2A Tudor,BAZ2B inh,GLS inh
O=C(c1csnn1)N1CCC2(CC1)CCN(C(c1ccccc1)c1ccccc1)CC2,1%[12.7 µM],·,·,·,·
COc1ccc(/C=N/Nc2ncnc3c2[nH]c2ccccc23)c(OC)c1OC,17%[59 µM],16%,-31%,5%,1%
NC(=O)[C@@H]1CCCNc2c(F)cc([N+](=O)[O-])cc2C(=O)N[C@@H](CO)C(=O)N[C@@H](Cc2ccc(O)cc2)C(=O)N1,?,15%,-27%,-37%,16%
Cc1ccc(-c2cc3nccc(-c4cc([N+](=O)[O-])ccc4O)n3n2)cc1,-51%[59 µM],14%,-18%,?,8.9µM*
COc1ccc2c(c1)O/C(=C\c1ccco1)C2=O,·,?,?,14µM*,3%
Cc1ccc(-n2c(C)cc(/C=N/NC(=O)c3ccncc3)c2C)c(C)c1,?,6%,?,45µM*,0%
Cn1c2ccccc2c(=O)c2ccc(C#CC3(O)CCCCC3)cc21,79µM*,147%,32%,17%,-3%
